Paper PMC4336329 (PLoS ONE, 2015)
Screen size: about 310,000 compounds; about 14,000 (4.5%) showed an effect of 50% or more. Effects have a minus sign here. This excerpt belongs to a sample that is enriched for strong results.

Each compound was assayed against human ether-à-go-go-related gene (hERG) potassium channel (human, UniProt Q12809) (assay: primary screen, population patch clamp on CHO cells stably expressing hERG; higher = less effect of the substance).
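Note: peak tail current of the secondary pulse compared with the same well before compound.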

Sequence of human ether-à-go-go-related gene (hERG) potassium channel (Q12809 whole entry, looked up): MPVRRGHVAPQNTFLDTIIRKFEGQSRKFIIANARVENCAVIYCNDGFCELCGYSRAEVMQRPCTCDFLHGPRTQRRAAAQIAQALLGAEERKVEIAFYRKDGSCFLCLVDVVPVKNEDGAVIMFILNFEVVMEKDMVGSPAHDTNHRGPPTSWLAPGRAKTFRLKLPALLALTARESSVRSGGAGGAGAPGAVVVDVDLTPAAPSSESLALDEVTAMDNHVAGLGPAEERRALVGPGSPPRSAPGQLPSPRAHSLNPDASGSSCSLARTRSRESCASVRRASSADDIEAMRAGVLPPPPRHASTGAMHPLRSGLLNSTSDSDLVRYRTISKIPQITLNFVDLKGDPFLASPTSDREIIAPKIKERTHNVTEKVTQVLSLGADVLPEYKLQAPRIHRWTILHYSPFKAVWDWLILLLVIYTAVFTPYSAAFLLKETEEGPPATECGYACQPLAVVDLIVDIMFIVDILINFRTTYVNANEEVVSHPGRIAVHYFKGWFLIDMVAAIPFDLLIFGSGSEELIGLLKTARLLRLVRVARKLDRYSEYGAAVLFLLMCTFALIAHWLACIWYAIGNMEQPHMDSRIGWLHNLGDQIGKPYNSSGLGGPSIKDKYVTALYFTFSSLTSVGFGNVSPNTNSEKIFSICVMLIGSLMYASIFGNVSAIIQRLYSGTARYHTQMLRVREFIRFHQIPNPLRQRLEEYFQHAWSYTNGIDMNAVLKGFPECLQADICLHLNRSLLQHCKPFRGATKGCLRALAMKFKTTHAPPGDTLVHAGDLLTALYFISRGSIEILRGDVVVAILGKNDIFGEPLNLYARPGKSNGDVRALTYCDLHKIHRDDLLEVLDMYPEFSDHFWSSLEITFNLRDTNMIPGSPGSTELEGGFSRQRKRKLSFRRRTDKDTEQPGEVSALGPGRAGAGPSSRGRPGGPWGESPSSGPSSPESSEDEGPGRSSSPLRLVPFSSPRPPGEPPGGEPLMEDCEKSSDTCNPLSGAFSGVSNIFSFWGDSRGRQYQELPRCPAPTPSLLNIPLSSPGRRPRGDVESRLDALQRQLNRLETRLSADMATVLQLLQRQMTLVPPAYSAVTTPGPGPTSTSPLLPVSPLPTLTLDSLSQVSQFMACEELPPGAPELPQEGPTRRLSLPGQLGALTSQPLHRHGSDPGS

| Compound | hERG current change (%, negative = inhibition) at 10uM [%] |
| --- | --- |
| O=C(OCC(=O)N1CCN(C(=O)c2ccco2)CC1)c1ccccc1 | 10.4 |
| CC(=O)N(C)c1ccc(N2CCOCC2)c2c1C(=O)c1ccccc1C2=O | -0.974 |
| CC1(C)Cc2cccc(OCC(=O)Nc3ccccc3N3CCOCC3)c2O1 | -10.8 |
| O=C(C1CCCN(S(=O)(=O)c2ccc(Br)cc2)C1)N1CCOCC1 (stereo not shown) | -13.8 |
| COc1ccc(NC(=O)c2sc(SC)nc2N)cc1 | -0.0249 |
| Cc1ccc2nc3c(c(N)c2c1)CCN3C.O=C(O)C(=O)O | -33.1 |
| O=S(=O)(Nc1ccccc1Cl)c1cc(NC(=S)NCCN2CCOCC2)ccc1Cl | 14 |
| COc1ccc(S(=O)(=O)N(CC(=O)NCc2ccccn2)c2ccc(Cl)cc2)cc1 | 13.3 |
| CC12CN(C(=O)c3cccc([N+](=O)[O-])c3)C3(C#N)CC1CCC23C (stereo not shown) | 5.65 |
| C[C@@H](NC(=O)[C@@H]1Cc2ccccc2CN1)C(=O)Nc1ccc2c(c1)OCCO2 | 3.19 |
| CCOc1cc(/C=C(\C#N)C(=O)NCc2cccnc2)ccc1O | -8.66 |
| Clc1ccc(CN2CCC(Cc3ccccc3)CC2)cc1 | -40.9 |
| CCCC(=O)N(CCc1ccc(OC)cc1)Cc1nc2ccccc2c(=O)[nH]1 | -8.61 |
| COCCn1c(SCC(=O)N2CCOCC2)nc2ccccc2c1=O | -22.3 |
| Cc1cc(C(=O)OCC(=O)c2cccs2)c2ccccc2n1 | 24.1 |
| O=C1C=C(c2cccc(CO)c2)C[C@@H](c2ccc(Cl)cc2)C1 | -54.5 |
| COc1cc(CN(CCN(C)C)Cc2ccccc2)ccc1OCc1ccccc1.O=C(O)C(=O)O | -31 |
| COc1ccc(-c2noc(CCC(=O)NCCN(C)Cc3ccccc3)n2)cc1 | -30.5 |
| CCOCCCNC(=O)c1ccc2nc(-c3ccc(OC)c(OC)c3)c(-c3ccc(OC)c(OC)c3)nc2c1 | 6.99 |
| CS(=O)(=O)c1ccc2nc(NC(=O)c3ccc(N4CCCC4=O)cc3)sc2c1 | 13.3 |
| Cc1onc(-c2ccccc2)c1C(=O)Nc1sc2c(c1C#N)CCC2 | 1.63 |
| Cn1cc(Br)c(C(=O)Nc2sc3c(c2C(N)=O)CCC3)n1 | 18.4 |
| C=CCn1c(SCC(=O)NCC(c2ccccc2)N(C)C)nnc1C1CCCCC1 (stereo not shown) | 8.62 |
| CC(C)c1ccc(OCc2ccc(C(=O)NN3CCN(C)CC3)o2)cc1 | -31.7 |
| CC(/C=N/Nc1ncc(C)c(=O)[nH]1)=C\c1ccccc1 | -53 |
| COc1ccc2c(CC(=O)OCC(=O)NC(N)=O)coc2c1 | 0.524 |
| O=C(Nc1ccc(-n2cnnn2)cc1)C1CCCN1C(=O)Nc1ccc(Br)cc1 (stereo not shown) | -79.9 |

| Compound | hERG current change (%, negative = inhibition) at 10uM [%] |
| --- | --- |
| CCOC(=O)c1c(C)oc2ccc(OC(=O)N3CCOCC3)cc12 | -16.1 |
| CC1CCc2sc(C(=O)NCC(c3ccco3)N3CCCCC3)cc2C1 (stereo not shown) | -30.8 |
| O=C(NCCc1ccco1)C(=O)NCC1OCCCN1S(=O)(=O)c1cc(F)ccc1F (stereo not shown) | -8.36 |
| COc1ccc(-n2cc(CNCCCn3ccnc3)c(-c3cccc(F)c3)n2)cc1 | -75.2 |
| [N-]=[N+]=NC(c1ccccc1)c1nc2ccccc2[nH]c1=O (stereo not shown) | -7.74 |
| Cc1ccc(OCC(=O)N2CCN(C(=O)Cc3ccccc3)CC2)cc1 | -38.4 |
| CCOC(=O)CNC(=O)c1ccc2[nH]c3c(c2c1)CCCC3 | 11.5 |
| CC1=NN(c2cccc(F)c2)C(=O)/C1=C/c1ccc(N(C)C)cc1 | 6.38 |
| COc1ccccc1NS(=O)(=O)c1cccc(N=C2N=C(N)c3ccccc32)c1 | 11.7 |
| COCC(=O)N1CCN(c2ccc([N+](=O)[O-])cc2)CC1 | -62.7 |
| CCN(CC)CCN(CC)Cc1ccccc1Br | -19.8 |
| CC(=O)NC(CC(=O)Nc1nc(C)cs1)c1ccccc1 (stereo not shown) | 14.1 |
| O=C(O)CC(Sc1n[nH]c(=S)s1)C(=O)O (stereo not shown) | 18.2 |
| CCN(C(=O)Cn1nc(C)c([N+](=O)[O-])c1C)C1CCS(=O)(=O)C1 (stereo not shown) | 24.1 |
| COc1cccc(C(=O)NC2CC3CCC(C2)N3Cc2ccccc2)c1 (stereo not shown) | -28.7 |
| Brc1cc2c(cc1/C=N/Nc1nc(N3CCOCC3)nc(N3CCOCC3)n1)OCO2 | -5 |
| CCCCCCn1c(N)c(C(=O)NCCN2CCOCC2)c2nc3ccccc3nc21 | -8.61 |
| COc1ccc(CNC(=O)C2(CC3CC(c4ccccc4)=NO3)CCN(C(=O)C3CCCC3)CC2)cc1 (stereo not shown) | -71.6 |
| CCOc1c(N2CCCCC2)c(=O)c1=O | 0.507 |
| Cc1ccc(C(=O)NC(C(=O)Nc2ccccc2)c2ccccc2)cc1 (stereo not shown) | 19.7 |
| O=C(Nc1ccc2ccccc2c1)N1CCN(c2ncccc2C(F)(F)F)CC1 | -7.58 |
| CN(C)CC1CCCCC1OC(=O)/C=C/c1ccc(Cl)cc1Cl.Cl (stereo not shown) | -32.4 |
| O=C(NCCCN1CCN(c2ccc(F)cc2)CC1)NC12CC3CC(CC(C3)C1)C2 | -73.2 |
| CCOC(=O)CSc1nc2ccccc2c(=O)n1CC1CCCO1 (stereo not shown) | -6.58 |
| CCCc1cc(=O)[nH]c(-n2[nH]c3c(c2=O)CCCC3)n1 | 13.9 |
| CC(=O)Nc1ccc(NC(=O)C(C)Oc2ccccc2C(=O)NCc2ccccc2)cc1 (stereo not shown) | -46.9 |
| O=C(c1ccccc1)c1c[nH]c2ccccc12 | 14.6 |

| Compound | hERG current change (%, negative = inhibition) at 10uM [%] |
| --- | --- |
| COC(=O)C1=C(C(=O)OC)[C@@H]2N(C)c3ccccc3[C@@]23C[C@@H](C(=O)OC)N(C(=O)c2ccco2)C3=N1 | -13.9 |
| NC(=O)CC1Nc2cccc3cccc(c23)NC1=O (stereo not shown) | 8.93 |
| COc1ccccc1CN1CCN(C(=O)COc2ccccc2)CC1 | -8.47 |
| CCn1c(=N)n(CC(O)c2ccco2)c2ccccc21.Cl (stereo not shown) | -30.7 |
| CCCc1cc(NCCCn2ccnc2)n2nc(C)c(-c3ccccc3)c2n1 | -74.9 |
| COc1ccc(CCNCC(O)c2ccccc2)cc1.O=C(O)C(=O)O (stereo not shown) | -11.4 |
| COc1ccc(-c2cnnc(N/N=C/c3ccc(O)c(O)c3)n2)cc1 | 2.82 |
| CCOc1ccc(OCCC(=O)N2CCN(S(=O)(=O)c3cccc(F)c3)CC2)cc1 | -62.4 |
| COc1ccc(CCN2CC(C(=O)NC3CCCCC3)CC2=O)cc1OC (stereo not shown) | 10.2 |
| CCOC(=O)/C(N=Nc1c(Br)cc(Br)cc1Br)=C(\C)O | 6.47 |
| COc1ccc(Cl)cc1NS(=O)(=O)c1cccc(C(=O)NCC(C)(C)N2CCOCC2)c1 | -12.6 |
| O=C(NCCN1CCN(c2ccccc2)CC1)c1cccn2c(=O)c3cc(Cl)ccc3nc12 | -45.4 |
| Cc1cc(N2CCC(C)CC2)nc2cccc(O)c12 | -28.7 |
| CC(=O)c1ccc(NC(=S)N(CCCN(C)C)Cc2ccccc2)cc1 | -53.3 |
| Cc1ccc(C2Nc3cccc4cccc(c34)N2)s1 | -4.53 |
| COc1nnc(-c2ccc(C)c(S(=O)(=O)NC(C)C)c2)c2ccccc12 | -52.8 |
| Cc1cccc(Nc2sc(C(=O)c3cc4cc(Cl)ccc4o3)c(N)c2C#N)c1 | -2.78 |
| N#Cc1c(F)cccc1N1CCC(C#N)CC1 | 8.29 |
| CC(=O)n1cc([C@H]2C=C(C(=O)N3CCOCC3)O[C@@H](OCc3ccc(CO)cc3)C2)c2ccccc21 | -55.2 |
| COc1ccc(C(=O)Nc2ccccn2)cc1S(=O)(=O)N1CCOCC1 | -8.04 |
| COc1cc2c(cc1OC)C(c1ccccc1)CC2=O (stereo not shown) | 7.03 |
| COCCn1c(SCC(=O)Nc2cc(C)nn2-c2ccccc2)nnc1-c1ccncc1 | -37.7 |
| Fc1ccc(Nc2c3c(nc4ccccc24)CCC3)cc1 | -64.3 |
| O=C(Cc1ccc(Br)cc1)N1CCN(C(=O)c2ccco2)CC1 | -32.3 |
| Cc1ccc(S(=O)(=O)CC(=O)N2CCN(c3ccc(F)cc3)CC2)cc1 | -51.5 |
